# Source: PubChem BioAssay (EPA / NIEHS)
# The source made the active and inactive calls. How the source made its calls: active means hit-call score of the fitted dose curve at least 0.9, where 1 is the maximum; inactive means score below 0.9.
# Tests used:
# [1] = APR_HepG2_CellCycleArrest_24hr: Apredica 24-hour HepG2 Assay for Cell Cycle Arrest (AID 2282905); settings: imaging, actives raise or lower the signal;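 further: cell cycle arrest scored as ratio of 2N to 4N nuclear DNA content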
# Procedure, shortened: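 HepG2, 24 hr dosing, 10-pt 0.39–200 uM in duplicate, 0.5% DMSO. Fixed 3.7% formaldehyde, permeabilized 0.5% Triton X-100, Hoechst 33342 2 ug/mL. Imaged 20x; nuclear DNA content quantified; bidirectional fit vs DMSO.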
# [2] = APR_HepG2_StressKinase_1hr: Apredica 1-hour HepG2 Assay for Stress Kinase (AID 2282906); settings: HepG2 stress kinase (phospho-c-Jun) imaging, actives raise or lower the signal
# Procedure, shortened: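 HepG2 cells dosed 0.39-200 uM (0.5% DMSO) for 1 h, then formaldehyde-fixed. Stress kinase read by phospho-c-Jun immunofluorescence using high-content imaging; bidirectional fit vs DMSO.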
# [3] = APR_HepG2_NuclearSize_24hr: Apredica 24-hour HepG2 Assay for Nuclear Size (AID 2282907); settings: high-content imaging, actives raise or lower the signal
# Procedure, shortened: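 HepG2, 24 hr dosing, 10-pt 0.39–200 uM, duplicates, 0.5% DMSO final; 3.7% formaldehyde fix, 0.5% Triton X-100; Hoechst 33342 nuclear stain; ArrayScan HCS, Cell Cycle analysis → nuclear size; bidirectional fit vs DMSO.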
# [4] = APR_HepG2_CellLoss_24hr: Apredica 24-hour HepG2 Assay for Cell Loss (AID 2282908); settings: high-content imaging;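 on AC50: fit in both directions so a hit may be cell loss or gain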
# Procedure, shortened: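 10-pt dose, 0.39–200 uM, n=2/plate; DMSO 0.5% v/v final as negative control. Fix 3.7% formaldehyde 30 min RT, permeabilize 0.5% Triton X-100, stain Hoechst 33342 2 ug/mL, image 20x. Nuclear count, bidirectional fit vs DMSO.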
# [5] = APR_HepG2_MicrotubuleCSK_24hr: Apredica 24-hour HepG2 Assay for Microtubule CSK Stabilty (AID 2282909); settings: HepG2 microtubule cytoskeleton imaging, actives raise or lower the signal
# Procedure, shortened: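 Human liver HepG2, 24 h dosing, 0.39–200 uM ×10 conc, dup, 0.5% DMSO. 3.7% formaldehyde fix, 0.5% Triton perm, anti-alpha-tubulin (1:200)/Cy5 secondary + Hoechst. HCS imaging, 6 fields/well; gain/loss fit vs DMSO.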
# [6] = APR_HepG2_MitoticArrest_24hr: Apredica 24-hour HepG2 Assay for Mitotic Arrest (AID 2282910); settings: high-content imaging, actives raise or lower the signal
# Procedure, shortened: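 HepG2 cells, 24 h exposure at 0.39-200 uM (10 concentrations, duplicate, 0.5% DMSO). Fixed, stained for phospho-histone H3 with Hoechst; imaged by high-content microscopy, bidirectional fit versus DMSO.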
# [7] = APR_HepG2_MitoMembPot_24hr: Apredica 24-hour HepG2 Assay for Mitochondrial Membrane Potential (AID 2282911); settings: imaging, actives raise or lower the signal
# Procedure, shortened: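 Mitochondrial dye uptake (MitoTracker Red CMXRos, 250 nM, 30 min pre-fixation) in HepG2 after 24 hr compound exposure, 0.39–200 uM; ArrayScan images at 20x, activity fitted in both directions relative to DMSO.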
# [8] = APR_HepG2_MitoMass_24hr: Apredica 24-hour HepG2 Assay for Mitochondrial Mass (AID 2282912); settings: high-content imaging, actives raise or lower the signal
# Procedure, shortened: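 Mitochondrial mass is read as MitoTracker Red fluorescence intensity from automated imaging, with bidirectional curve fitting relative to DMSO. HepG2 cells received compound (0.39–200 uM, 0.5% DMSO final) for 24 hr and were dye-loaded (250 nM, 30 min) before formaldehyde fixation.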
# [9] = APR_HepG2_p53Act_24hr: Apredica 24-hour HepG2 Assay for p53 Activation (AID 2282913); settings: high-content imaging, actives raise or lower the signal;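 further: p53 protein immunofluorescence averaged per cell in HepG2 with Hoechst nuclei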
# Procedure, shortened: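 Following 24 hr dosing of HepG2 at 0.39–200 uM, the cells undergo formaldehyde fixation, Triton permeabilization and multiplexed antibody labeling that includes p53 (Cy5). Signal from the imaging is referenced to DMSO solvent controls.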
# [10] = APR_HepG2_CellCycleArrest_72hr: Apredica 72-hour HepG2 Assay for Cell Cycle Arrest (AID 2282914); settings: high-content imaging, actives raise or lower the signal
# Procedure, shortened: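 Using multiplexed high-content imaging, HepG2 nuclei stained with Hoechst 33342 (2 ug/mL) were analysed for DNA content after fixation and permeabilization. Treatment lasted 72 hr across 0.39–200 uM in duplicate with final DMSO 0.5% v/v; DMSO served as negative control.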
# [11] = APR_HepG2_P-H2AX_72hr: Apredica 72-hour HepG2 Assay for H2AX Phosphorylation (AID 2282916); settings: imaging, actives raise or lower the signal;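 further: phospho-histone H2A.x immunostain intensity per cell marking DNA damage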
# Procedure, shortened: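 HepG2; cpd 0.39–200 uM ×10 conc, duplicates; 0.5% DMSO; 72 hr. Fix 3.7% formaldehyde 30 min RT, 0.5% Triton X-100 10 min. Anti-phospho-H2A.x 1:200 + Hoechst 2 ug/mL, 60 min RT; ArrayScan imaging.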
# [12] = APR_HepG2_MitoMembPot_72hr: Apredica 72-hour HepG2 Assay for Mitochondrial Membrane Potential (AID 2282917); settings: imaging, actives raise or lower the signal
# Procedure, shortened: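 HepG2 cells dosed 72 hr with compound at 0.39–200 uM in duplicate, 0.5% v/v DMSO final. Mitochondria stained with 250 nM MitoTracker Red CMXRos for 30 min before formaldehyde fixation, imaged by high-content fluorescence; bidirectional fit versus DMSO.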
# [13] = APR_HepG2_MicrotubuleCSK_72hr: Apredica 72-hour HepG2 Assay for Microtubule CSK Stabilty (AID 2282919); settings: HepG2 microtubule cytoskeleton, high-content imaging, actives raise or lower the signal
# Procedure, shortened: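 HepG2 cells were exposed 72 hr to compound at 0.39–200 uM in duplicate (0.5% DMSO final), then fixed and permeabilized. Alpha-tubulin immunofluorescence was imaged by high-content microscopy, with bidirectional fitting against DMSO and taxol as positive control.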
# [14] = APR_HepG2_P-H2AX_24hr: Apredica 24-hour HepG2 Assay for H2AX Phosphorylation (AID 2282920); settings: high-content imaging, actives raise or lower the signal
# Procedure, shortened: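 Human HepG2 liver cells, treated 24 hr with test chemicals (0.39–200 uM, final DMSO 0.5% v/v), are fixed and co-stained for phospho-H2A.x and c-Jun with Hoechst. Imaged intensity is fitted in both directions against DMSO controls.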
# [15] = APR_HepG2_StressKinase_72hr: Apredica 72-hour HepG2 Assay for Stress Kinase (AID 2282921); settings: HepG2 stress kinase (phospho-c-Jun) imaging, actives raise or lower the signal
# Procedure, shortened: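 Dose 0.39–200 uM (10 pts, duplicate), 0.5% DMSO; 72 h; fix 3.7% formaldehyde 30 min RT; Triton permeabilize; anti-phospho-c-Jun/Cy3 + Hoechst 60 min RT; image 20x; fit gain/loss vs DMSO.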
# [16] = APR_HepG2_StressKinase_24hr: Apredica 24-hour HepG2 Assay for Stress Kinase (AID 2282922); settings: HepG2 stress kinase (phospho-c-Jun) imaging, actives raise or lower the signal
# Procedure, shortened: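 HepG2 cells exposed 24 h to 0.39–200 uM compound in duplicate (0.5% v/v DMSO final). Cells fixed in 3.7% formaldehyde, permeabilized and immunostained for phospho-c-Jun; read by high-content fluorescence imaging, fitted bidirectionally against DMSO.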
# [17] = APR_HepG2_p53Act_72hr: Apredica 72-hour HepG2 Assay for p53 Activation (AID 2282923); settings: high-content imaging, actives raise or lower the signal;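 further: average cellular p53 protein immunofluorescence intensity in HepG2 cells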
# Procedure, shortened: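 10-pt conc. 0.39–200 uM, duplicate, 0.5% DMSO; 72 hr exposure; 3.7% formaldehyde fix, 0.5% Triton perm; sheep anti-p53/Cy5 + Hoechst; ArrayScan 20x, 6 images/well; gain/loss fit vs DMSO.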
# [18] = APR_HepG2_MitoMass_72hr: Apredica 72-hour HepG2 Assay for Mitochondrial Mass (AID 2282924); settings: high-content imaging, actives raise or lower the signal;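 further: MitoTracker Red CMXRos stain intensity per cell imaged as mitochondrial mass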
# Procedure, shortened: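 HepG2 cells dosed 72 hr at 0.39–200 uM (0.5% DMSO), in duplicate. MitoTracker Red CMXRos 250 nM loaded 30 min before formaldehyde fixation; high-content fluorescence imaging, bidirectional fit versus DMSO.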
# [19] = APR_HepG2_MitoticArrest_72hr: Apredica 72-hour HepG2 Assay for Mitotic Arrest (AID 2282918); settings: high-content imaging, actives raise or lower the signal
# Procedure, shortened: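 Using high-content imaging of fixed HepG2 cells, phospho-histone H3 signal was measured following a 72 hr incubation with ten-point compound dilutions up to 200 uM. DMSO served as the negative control and baseline for bidirectional curve fitting.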
# [20] = APR_HepG2_CellLoss_72hr: Apredica 72-hour HepG2 Assay for Cell Loss (AID 2282915); settings: high-content imaging
# Procedure, shortened: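 HepG2 cells exposed 72 h to compound at 0.39–200 uM (10 concentrations, duplicate) in 0.5% DMSO. Fixed with 3.7% formaldehyde and Hoechst 33342-stained. Imaged at 20x; nuclear count gives cell number, fitted bidirectionally versus DMSO.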
compound,measurement,setting,value
O=C1C2CC=CCC2C(=O)N1SC(Cl)(Cl)Cl (stereo not drawn),AC50,[1],33.4 µM (active)
same,AC50,[2],87.6 µM (active)
same,AC50,[3],59.3 µM (active)
same,AC50,[4],54.6 µM (active)
same,AC50,[5],24.1 µM (active)
same,AC50,[6],30.1 µM (active)
same,outcome,[7],inactive
same,outcome,[8],inactive
same,AC50,[9],28.5 µM (active)
same,outcome,[10],inactive
same,AC50,[11],88.1 µM (active)
same,outcome,[12],inactive
same,outcome,[13],inactive
same,AC50,[14],45.2 µM (active)
same,outcome,[15],inactive
same,AC50,[16],28.1 µM (active)
same,outcome,[17],inactive
same,outcome,[18],inactive
CCSC(=O)N1CCCCCC1,outcome,[1],inactive
same,outcome,[2],inactive
same,outcome,[3],inactive
same,outcome,[4],inactive
same,outcome,[5],inactive
same,outcome,[6],inactive
same,outcome,[7],inactive
same,outcome,[8],inactive
same,outcome,[10],inactive
same,outcome,[11],inactive
same,outcome,[19],inactive
same,outcome,[13],inactive
same,outcome,[14],inactive
same,outcome,[15],inactive
same,outcome,[16],inactive
same,outcome,[17],inactive
same,outcome,[18],inactive
Clc1cccc(C(Cl)(Cl)Cl)n1,outcome,[1],inactive
same,outcome,[2],inactive
same,outcome,[3],inactive
same,outcome,[4],inactive
same,outcome,[5],inactive
same,outcome,[6],inactive
same,outcome,[7],inactive
same,outcome,[8],inactive
same,outcome,[10],inactive
same,outcome,[20],inactive
same,outcome,[11],inactive
same,outcome,[12],inactive
same,outcome,[19],inactive
same,outcome,[13],inactive
same,outcome,[14],inactive
same,outcome,[15],inactive
same,outcome,[16],inactive
same,outcome,[17],inactive
same,outcome,[18],inactive
COP(=O)(OC)O/C(C)=C/C(=O)N(C)C,outcome,[1],inactive
same,outcome,[2],inactive
same,outcome,[3],inactive
same,outcome,[4],inactive
same,outcome,[5],inactive
same,outcome,[6],inactive
same,outcome,[7],inactive
same,outcome,[8],inactive
same,outcome,[10],inactive
same,outcome,[11],inactive
same,outcome,[12],inactive
same,outcome,[13],inactive
same,outcome,[14],inactive
same,outcome,[15],inactive
same,outcome,[16],inactive
same,outcome,[17],inactive
same,outcome,[18],inactive
CC(C)Oc1cccc(NC(=O)c2ccccc2C(F)(F)F)c1,outcome,[1],inactive
same,outcome,[2],inactive
same,outcome,[3],inactive
same,outcome,[4],inactive
same,outcome,[5],inactive
same,outcome,[6],inactive
same,outcome,[7],inactive
same,outcome,[8],inactive
same,outcome,[10],inactive
same,AC50,[20],131 µM (active)
same,outcome,[11],inactive
same,AC50,[13],100 µM (active)
same,outcome,[14],inactive
same,outcome,[15],inactive
same,outcome,[16],inactive
same,outcome,[17],inactive
same,outcome,[18],inactive
CC(C)N1C(=O)N(c2ccccc2)CSC1=NC(C)(C)C,AC50,[1],97.8 µM (active)
same,outcome,[2],inactive
same,outcome,[3],inactive
same,AC50,[4],115 µM (active)
same,AC50,[5],76.6 µM (active)
same,AC50,[6],114 µM (active)
same,outcome,[7],inactive
same,outcome,[8],inactive
same,outcome,[9],inactive
same,outcome,[10],inactive
same,AC50,[20],42.5 µM (active)
same,outcome,[11],inactive
same,AC50,[13],32.6 µM (active)
same,AC50,[14],111 µM (active)
same,outcome,[15],inactive
same,outcome,[16],inactive
same,outcome,[17],inactive
same,outcome,[18],inactive
Cc1ccc(N=CN(C)C=Nc2ccc(C)cc2C)c(C)c1,outcome,[1],inactive
same,AC50,[2],75.4 µM (active)
same,outcome,[3],inactive
same,AC50,[4],117 µM (active)
same,outcome,[5],inactive
same,outcome,[6],inactive
same,AC50,[7],44.7 µM (active)
same,outcome,[8],inactive
same,outcome,[9],inactive
same,outcome,[10],inactive
same,outcome,[20],inactive
same,outcome,[11],inactive
same,AC50,[13],163 µM (active)
same,AC50,[14],154 µM (active)
same,outcome,[15],inactive
same,outcome,[16],inactive
same,outcome,[17],inactive
same,outcome,[18],inactive
CNC(=O)Oc1cccc2ccccc12,outcome,[1],inactive
same,outcome,[2],inactive
same,outcome,[3],inactive
same,AC50,[4],50.5 µM (active)
same,outcome,[5],inactive
same,outcome,[6],inactive
same,outcome,[7],inactive
same,outcome,[8],inactive
same,outcome,[9],inactive
same,outcome,[10],inactive
same,AC50,[11],97.3 µM (active)
same,outcome,[19],inactive
same,outcome,[13],inactive
same,AC50,[14],102 µM (active)
same,outcome,[15],inactive
same,outcome,[16],inactive
same,outcome,[17],inactive
same,AC50,[18],36 µM (active)
COCc1cnc(C2=NC(C)(C(C)C)C(=O)N2)c(C(=O)O)c1 (stereo not drawn),outcome,[1],inactive
same,outcome,[2],inactive
same,outcome,[3],inactive
same,outcome,[4],inactive
same,outcome,[5],inactive
same,outcome,[6],inactive
same,outcome,[7],inactive
same,outcome,[8],inactive
same,outcome,[10],inactive
same,outcome,[20],inactive
same,outcome,[11],inactive
same,outcome,[13],inactive
same,outcome,[14],inactive
same,outcome,[15],inactive
same,outcome,[16],inactive
same,outcome,[18],inactive
